# Assay results taken from ChEMBL document CHEMBL1201862, “PubChem BioAssay data set” (2004).
# The campaign covered roughly 44,000 sequences. About 5,100 (12%) were called active. No stated cut-off is given here; in the data, active = GI50 up to about 1.1 µM and inactive = higher. The list comes from a sample in which actives are over-represented; it also holds similar and randomly drawn sequences. Potency and affinity values are given separately.
# Test system: MCF7
row,Substance,GI50 [nM]
1,"SENNOSIDES, CHEMBL2108559",183
2,"[Bis(aminomethyl)tetramethylenesilane]tetrachloropaltinum(IV), CHEMBL2146189",1640
3,"[Bis(aminomethyl)dimethylsilane]tetrachloroplatinum(IV), CHEMBL2146190",2970
4,"CISPLATIN, CHEMBL11359",3010
5,"[Bis(aminomethyl)pentamethylenesilane]dichloropaltinum(II), CHEMBL2146202",249
6,"[Bis(aminomethyl)pentamethylenesilane]tetrachloropaltinum(IV), CHEMBL2146204",290
7,"[Bis(aminomethyl)tetramethylenesilane]dichloropaltinum(II), CHEMBL2146205",2220
